Measurements as given in PubChem BioAssay (NCATS).
Records with an inconclusive call do not appear. Calls of active or inactive are those of the source. Unless noted, calls come from the whole dose curve; as a rule, active = well fitted curve in either direction with a large enough effect (not every such curve was filed as active); inconclusive = small, poorly fitted or top-dose-only effect, or another doubt; inactive = flat fitted curve, though single readings scatter.

How the values were obtained:
[1] = AP1 Signaling Pathway (AID 357);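 note: ME-180 reporter cells stimulated with EGF at its EC50 level; % is set by controls: 0 for no effect and ±100 for the full control effect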
Outline: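 A ratiometric CCF4 readout (405 nm excitation; 460 and 530 nm emission) quantified AP-1-driven beta-lactamase in ME-180 cells after 5 h with compound and EC50 EGF; AC50 values were derived for activators and inhibitors.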

[2] = biological target: Cytochrome P450 1A2 (Homo sapiens) (UniProt P05177); assay: p450-cyp1a2 (AID 410; calls by dose curve; note: potency is the fitted concentration of half-maximal effect;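 for activity change, negative = inhibition: -100% = full effect of reference inhibitor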)
Sequence of Cytochrome P450 1A2 (Homo sapiens) (P05177 whole entry, looked up): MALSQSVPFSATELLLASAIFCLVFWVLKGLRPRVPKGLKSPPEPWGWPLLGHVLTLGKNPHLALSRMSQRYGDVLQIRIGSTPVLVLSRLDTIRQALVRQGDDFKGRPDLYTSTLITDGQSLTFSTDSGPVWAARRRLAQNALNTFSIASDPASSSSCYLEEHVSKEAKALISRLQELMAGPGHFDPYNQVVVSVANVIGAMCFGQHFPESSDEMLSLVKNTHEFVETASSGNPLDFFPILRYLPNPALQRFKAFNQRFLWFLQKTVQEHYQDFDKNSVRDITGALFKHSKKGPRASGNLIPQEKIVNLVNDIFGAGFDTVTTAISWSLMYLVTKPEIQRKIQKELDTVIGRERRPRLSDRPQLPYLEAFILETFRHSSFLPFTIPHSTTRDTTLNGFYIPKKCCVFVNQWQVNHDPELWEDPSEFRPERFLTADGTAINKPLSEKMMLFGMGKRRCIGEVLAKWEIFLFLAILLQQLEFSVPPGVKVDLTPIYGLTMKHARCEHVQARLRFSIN
Outline: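 Read-out is luminescence from luciferin produced by CYP1A2 demethylation of Luciferin-ME (100uM, at Km). Detection reagent stopped the 60 min NADPH-dependent reaction; signals were normalized to 57 uM furafylline.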

[3] = NFAT Signaling Pathway (AID 444); settings: Jurkat NFAT-bla M1, carbachol, beta-lactamase ratio, 5 h; at 17.2 µM (top of the series) unless noted;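 note: carbachol stimulus at about its EC50 of 1 µM final; % is set by controls: 0 for no effect and ±100 for the full control effect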
Outline: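 Jurkat cells with NFAT-driven β-lactamase reporter and co-expressed M1 receptor, stimulated with carbachol (final 1 uM, ~EC50), compound titration, 5 h at 37 °C. CCF4 loaded 1 h at RT; 460/530 nm ratio gave %activity and AC50.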

[4] = Stat Signaling Pathway (AID 446);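 note: ME-180 cervical cancer cells given 40 pM IL-6 alongside compound; SIE-controlled beta-lactamase reporter measured as 460/530 nm FRET emission ratio; % is set by controls: 0 for no effect and ±100 for the full control effect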
Outline: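 Compound effects on IL-6-induced STAT reporter activity were measured in ME-180 cells. After overnight culture, cells were co-treated with 40 pM IL-6 for 5 hrs before beta-lactamase substrate loading at room temperature.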

[5] = biological target: Mitogen-activated protein kinase 10 (Mus musculus) (UniProt Q61831); assay: JNK3 AlphaScreen Assay (AID 530);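 note: kinase came from lysate of stimulated human HepG2 cells; signal reports phosphorylation of biotinylated GST-cJun 1-79 at Ser73 with 10 µM ATP; % is set by controls: 0 for no effect and ±100 for the full control effect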
Outline: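 HepG2 lysate (IL-1b/TNFa pre-activated) + biotin-GST-cJun 1-79 + anti-pSer73 cJun; cpd titration, 15 min RT; ATP 10 uM start; Tris pH 7.6, MgCl2, DTT, vanadate; beads in EDTA buffer; AlphaScreen.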

[6] = biological target: 3',5'-cyclic-AMP phosphodiesterase 4B (Homo sapiens) (UniProt Q07343); assay: qHTS Assay for Inhibitors of PDE-IV (AID 607; active = well fitted activation curve with a large enough effect in the main read-out, with a control signal flat, not every such curve was filed as active; note: % of control where 0% means no effect)
Sequence of 3',5'-cyclic-AMP phosphodiesterase 4B (Homo sapiens) (Q07343 whole entry, looked up): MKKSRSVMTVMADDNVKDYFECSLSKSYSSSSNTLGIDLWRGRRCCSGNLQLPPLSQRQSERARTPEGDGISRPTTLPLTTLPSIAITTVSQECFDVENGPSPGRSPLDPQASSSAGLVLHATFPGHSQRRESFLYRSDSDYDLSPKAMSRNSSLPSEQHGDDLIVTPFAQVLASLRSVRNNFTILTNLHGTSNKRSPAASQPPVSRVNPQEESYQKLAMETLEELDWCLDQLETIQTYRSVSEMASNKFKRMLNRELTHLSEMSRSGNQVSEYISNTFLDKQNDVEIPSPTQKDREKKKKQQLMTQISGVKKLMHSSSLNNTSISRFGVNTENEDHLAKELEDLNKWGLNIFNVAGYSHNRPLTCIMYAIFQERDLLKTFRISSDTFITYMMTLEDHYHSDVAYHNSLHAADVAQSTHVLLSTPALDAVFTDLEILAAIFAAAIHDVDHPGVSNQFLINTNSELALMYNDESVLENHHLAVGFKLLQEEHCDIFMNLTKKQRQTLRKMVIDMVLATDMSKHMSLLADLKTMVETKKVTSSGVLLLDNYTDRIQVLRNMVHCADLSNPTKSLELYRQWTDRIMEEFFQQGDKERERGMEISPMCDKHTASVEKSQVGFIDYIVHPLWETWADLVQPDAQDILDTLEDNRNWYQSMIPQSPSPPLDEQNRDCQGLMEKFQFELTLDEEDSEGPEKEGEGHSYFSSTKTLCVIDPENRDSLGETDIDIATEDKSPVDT
Outline: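 ACTOne HEK293 cells carry a modified cAMP-gated CNG channel and express endogenous PDE4; plated 1000 cells/well, compounds up to 22.9 uM final. Membrane-potential dye fluorescence (ex 535/em 590) was read; parental cells received 10 uM forskolin + 100 uM RO 20-1724.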

[7] = qHTS Assay for Lipid Storage Modulators (AID 1519; calls by dose curve); settings: Drosophila S3 cells, BODIPY lipid droplet/cell ratio, laser cytometry, cells loaded with oleic acid; for activity change, negative = inhibition: at 25.7 µM (top of the series)
Outline: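 Cells seeded at 5,000 per well were treated with compounds over a concentration series and loaded with oleic acid (400 uM, as added). Lipid droplet fluorescence (488 nm excitation, 500-530 nm channel) was read by laser-scanning cytometry and normalized to 20 uM Triacsin C.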

[8] = biological target: Ubiquitin carboxyl-terminal hydrolase 1 (Homo sapiens) (UniProt O94782); assay: Inhibitors of USP1/UAF1: Pilot qHTS (AID 504865; active = well fitted curve in the direction sought with a large enough effect; an effect the other way counts as inactive or inconclusive;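 note: rhodamine fluorescence freed from ubiquitin-rhodamine substrate followed over time; top concentration of the series differs between compounds; % is set by controls: 0 for no effect and ±100 for the full control effect; nearly all actives have a fitted effect of over 35% in size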)
Sequence of Ubiquitin carboxyl-terminal hydrolase 1 (Homo sapiens) (O94782 whole entry, looked up): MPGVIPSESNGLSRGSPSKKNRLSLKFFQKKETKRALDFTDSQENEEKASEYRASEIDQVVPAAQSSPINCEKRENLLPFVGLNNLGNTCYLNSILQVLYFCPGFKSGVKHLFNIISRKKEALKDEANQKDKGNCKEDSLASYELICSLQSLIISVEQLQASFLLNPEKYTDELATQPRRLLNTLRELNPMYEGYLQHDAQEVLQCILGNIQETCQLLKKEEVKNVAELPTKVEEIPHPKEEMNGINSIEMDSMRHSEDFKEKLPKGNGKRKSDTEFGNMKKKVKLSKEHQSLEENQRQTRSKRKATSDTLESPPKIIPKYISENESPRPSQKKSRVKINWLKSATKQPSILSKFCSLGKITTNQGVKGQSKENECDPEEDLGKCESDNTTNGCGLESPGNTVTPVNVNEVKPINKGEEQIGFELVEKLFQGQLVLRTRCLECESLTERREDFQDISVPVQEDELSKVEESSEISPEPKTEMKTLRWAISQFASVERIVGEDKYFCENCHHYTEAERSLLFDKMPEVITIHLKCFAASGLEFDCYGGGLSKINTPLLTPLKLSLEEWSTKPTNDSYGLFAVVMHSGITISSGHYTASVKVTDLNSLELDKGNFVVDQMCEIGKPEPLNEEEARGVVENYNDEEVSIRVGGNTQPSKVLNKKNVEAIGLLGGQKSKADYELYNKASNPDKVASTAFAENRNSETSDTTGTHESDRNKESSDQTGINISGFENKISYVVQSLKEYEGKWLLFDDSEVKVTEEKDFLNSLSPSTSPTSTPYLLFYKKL
Outline: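 Kinetic fluorescence assay: 1nM USP1/UAF1, 15 min compound preincubation, then 150nM Ub-Rho; 480/540 nm.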

[9] = biological target: Glucocorticoid receptor (Homo sapiens) (UniProt P04150); assay: GR-GFP Redistribution (AID 450;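 active = compounds whose dose series gives a full or clear partial fitted curve of increased nuclear translocation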; note: potency is the fitted concentration of half-maximal effect); settings: U2OS GR-GFP nuclear translocation, laser cytometry, 2 h
Sequence of Glucocorticoid receptor (Homo sapiens) (P04150 whole entry, looked up, the tested form may be a part): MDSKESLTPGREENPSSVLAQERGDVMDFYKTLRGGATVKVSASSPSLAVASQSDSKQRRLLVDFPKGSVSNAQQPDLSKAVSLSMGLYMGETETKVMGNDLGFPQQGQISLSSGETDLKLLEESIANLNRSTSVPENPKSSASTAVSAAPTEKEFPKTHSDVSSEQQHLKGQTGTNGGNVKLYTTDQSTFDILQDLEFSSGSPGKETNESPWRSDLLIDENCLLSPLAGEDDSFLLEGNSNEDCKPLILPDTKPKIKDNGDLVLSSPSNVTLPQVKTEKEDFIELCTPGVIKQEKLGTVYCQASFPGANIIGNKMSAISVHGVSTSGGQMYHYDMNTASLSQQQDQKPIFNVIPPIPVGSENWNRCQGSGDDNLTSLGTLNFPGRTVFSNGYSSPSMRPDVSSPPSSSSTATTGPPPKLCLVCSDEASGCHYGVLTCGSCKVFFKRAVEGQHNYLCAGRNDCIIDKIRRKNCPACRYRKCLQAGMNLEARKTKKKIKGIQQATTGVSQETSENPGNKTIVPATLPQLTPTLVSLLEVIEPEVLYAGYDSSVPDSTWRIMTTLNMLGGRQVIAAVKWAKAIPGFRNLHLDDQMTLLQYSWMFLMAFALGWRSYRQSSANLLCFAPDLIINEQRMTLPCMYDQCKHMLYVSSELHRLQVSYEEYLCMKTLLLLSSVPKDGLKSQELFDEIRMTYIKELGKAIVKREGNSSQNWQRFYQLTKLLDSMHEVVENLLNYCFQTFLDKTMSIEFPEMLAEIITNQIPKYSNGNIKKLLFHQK

[10] = biological target: Glucocorticoid receptor (Homo sapiens) (UniProt P04150); assay: GR-EFC Redistribution (AID 451; calls by dose curve; note: potency is the fitted concentration of half-maximal effect); settings: CHO-K1 GR-EFC translocation, beta-gal luminescence, 2 h
Outline: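 CHO-K1 cells expressing nuclear EA and GR-ED fragments of b-gal; compounds titrated up to 46 uM final, 2 h at 37 C. GR nuclear translocation read as complemented b-gal luminescence after 1 h RT detection.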

[11] = biological target: Luciferin 4-monooxygenase (Photinus pyralis) (UniProt P08659); assay: Biochemical firefly luciferase enzyme assay for NPC (AID 624030; active = well fitted curve in the direction sought with a large enough effect; an effect the other way counts as inactive or inconclusive;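 note: purified P. pyralis luciferase at 10 nM with luciferin and ATP substrate; 0% = DMSO and -100% = full luciferase inhibition by PTC124 control; nearly all actives have a fitted effect of over 70% in size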)
Sequence of Luciferin 4-monooxygenase (Photinus pyralis) (P08659 whole entry, looked up): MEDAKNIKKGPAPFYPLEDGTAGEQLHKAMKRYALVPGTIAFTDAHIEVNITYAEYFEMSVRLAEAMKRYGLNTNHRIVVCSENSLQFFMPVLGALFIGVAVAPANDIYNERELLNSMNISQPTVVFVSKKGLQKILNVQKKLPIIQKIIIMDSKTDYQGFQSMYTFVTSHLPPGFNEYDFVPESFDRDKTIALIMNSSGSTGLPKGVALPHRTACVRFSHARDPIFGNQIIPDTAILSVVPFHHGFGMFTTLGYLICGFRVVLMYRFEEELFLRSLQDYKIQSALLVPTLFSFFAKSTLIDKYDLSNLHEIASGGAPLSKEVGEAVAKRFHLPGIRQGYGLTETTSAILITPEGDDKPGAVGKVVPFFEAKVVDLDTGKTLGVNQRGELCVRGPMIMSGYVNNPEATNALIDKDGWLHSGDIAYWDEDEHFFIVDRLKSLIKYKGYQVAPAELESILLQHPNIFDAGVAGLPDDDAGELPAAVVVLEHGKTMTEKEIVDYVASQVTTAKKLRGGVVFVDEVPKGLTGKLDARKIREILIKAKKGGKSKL
Outline: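 Purified P. pyralis luciferase at 10 nM in 50 mM Tris Acetate (final), luminescence read within 5 minutes of enzyme addition to compounds. Activity normalised to PTC124 versus DMSO; concentration-response curves classed by r2, magnitude and activity.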

[12] = S16 Schwann cell viability assay (CellTiter-Glo assay) (AID 624031; active = well fitted curve in the direction sought with a large enough effect; an effect the other way counts as inactive or inconclusive;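 note: cellular ATP luminescence as a viability measure; plate controls were DMSO-treated cells for no effect and cell-free wells for full effect; nearly all actives have a fitted effect of over 70% in size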)
Outline: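 This viability control uses native rat S16 Schwann cells grown in DMEM plus 10% FBS. After a 24 h compound treatment at 37 °C, CellTiter-Glo luminescence reports ATP content, scaled against DMSO-treated and cell-free wells.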

[13] = qHTS profiling for inhibitors of Plasmodium falciparum proliferation (AID 504749; active = well fitted curve in the direction sought with a large enough effect; an effect the other way counts as inactive or inconclusive;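 note: 0% = DMSO vehicle and full inhibition = artemisinin control; nearly all actives have a fitted effect of over 60% in size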); settings: P. falciparum in erythrocytes, SYBR Green DNA, 72 h, at 12.8 µM (top of the series)
Outline: (§1)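 SYBR Green fluorescence (ex 485 nm, em 535 nm) reports parasite DNA after 72 h compound exposure of infected red cells at 0.3% parasitemia, 2.5% hematocrit; signal normalized to 0.29 uM artemisinin and vehicle wells.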

C2A = assay: as above; settings: P. falciparum in erythrocytes, SYBR Green DNA, 72 h; series mostly up to 12.8 µM
Outline: as §1

CP191 = assay: as above; settings: P. falciparum in erythrocytes, SYBR Green DNA, 72 h; series mostly up to 12.8 µM
Outline: as §1

CP250 = assay: as above; settings: P. falciparum in erythrocytes, SYBR Green DNA, 72 h; series mostly up to 12.8 µM
Outline: as §1

FAB9 = assay: as above; settings: P. falciparum in erythrocytes, SYBR Green DNA, 72 h; series mostly up to 12.8 µM
Outline: as §1

JCK = assay: as above; settings: P. falciparum in erythrocytes, SYBR Green DNA, 72 h; series mostly up to 12.8 µM
Outline: as §1

SC27B = assay: as above; settings: P. falciparum in erythrocytes, SYBR Green DNA, 72 h; series mostly up to 12.8 µM
Outline: as §1

[14] = biological target: ATP-dependent 6-phosphofructokinase (Trypanosoma brucei brucei) (UniProt O15648); assay: qHTS Assay to Find Inhibitors of T. brucei phosphofructokinase: hit validation (AID 492961; active = well fitted curve in the direction sought with a large enough effect; an effect the other way counts as inactive or inconclusive; note: % is set by controls: 0 for no effect and ±100 for the full control effect)
Sequence of ATP-dependent 6-phosphofructokinase (Trypanosoma brucei brucei) (O15648 whole entry, looked up): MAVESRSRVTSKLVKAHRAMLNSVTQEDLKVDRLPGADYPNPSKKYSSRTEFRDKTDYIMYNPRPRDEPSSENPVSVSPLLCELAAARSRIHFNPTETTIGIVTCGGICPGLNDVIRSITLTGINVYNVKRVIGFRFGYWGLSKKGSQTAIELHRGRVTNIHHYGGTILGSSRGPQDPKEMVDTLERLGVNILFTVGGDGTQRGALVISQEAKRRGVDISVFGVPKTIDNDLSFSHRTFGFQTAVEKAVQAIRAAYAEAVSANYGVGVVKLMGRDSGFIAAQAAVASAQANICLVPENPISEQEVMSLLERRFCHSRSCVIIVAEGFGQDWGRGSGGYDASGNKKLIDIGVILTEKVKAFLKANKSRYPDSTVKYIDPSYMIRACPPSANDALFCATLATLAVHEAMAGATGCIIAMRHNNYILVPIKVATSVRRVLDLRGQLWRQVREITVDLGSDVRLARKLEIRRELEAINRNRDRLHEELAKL
Outline: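 Luminescence from ADP-Glo reports ADP generated as T. brucei PFK (1.25 nM) phosphorylates 0.5 mM fructose-6-phosphate using 0.1 mM ATP. Reactions ran 45 min at room temperature, pH 8.0.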

[15] = measured here: cell count channel max response
[16] = measured here: lipid channel max response

CC[C@@H]1OC(=O)[C@H](C)[C@H](O[C@@H]2C[C@](C)(OC)[C@H](O)[C@H](C)O2)[C@H](C)[C@H](O[C@@H]2O[C@@H](C)C[C@@H](N(C)C)[C@@H]2O)[C@](C)(O)C[C@H](C)[C@@H]2N[C@H](COCCOC)O[C@H]([C@@H]2C)[C@]1(C)O
-8.33%: max response [7, 15]
inactive: outcome [1] | Potency [2] | activity change, negative = inhibition [3] -16.7% | outcome [4] | Potency [5] | outcome [6] | activity change, negative = inhibition [7] -3.92% | Potency [8]
-9.89%: max response [7, 16]

Nc1ccn([C@@H]2CC[C@H](CO)O2)c(=O)n1
-6.51%: max response [7, 16]
inactive: outcome [1] | Potency [2] | activity change, negative = inhibition [3] -7.49% | outcome [4] | Potency [5] | outcome [6] | activity change, negative = inhibition [7] -3.47%
-4.3%: max response [7, 15]

C[C@@H]1C[C@@H]2[C@H]3CCC4=CC(=O)C=C[C@]4(C)[C@]3(F)[C@@H](O)C[C@]2(C)[C@@]1(O)C(=O)CO
inactive: outcome [1] | Potency [2] | activity change, negative = inhibition [3] -9.85% | outcome [4] | outcome [6] | activity change, negative = inhibition [7] -3.53% | Potency [8]
2.12%: max response [7, 15]
-8.18%: max response [7, 16]

CC(=O)c1cc2ccccc2oc1=O
-18.4%: max response [7, 16]
inactive: outcome [1] | activity change, negative = inhibition [3] -3.16% | outcome [4] | Potency [5] | outcome [6] | activity change, negative = inhibition [7] -3.99%
active: Potency [2] 0.2 µM
-14%: max response [7, 15]

O=C(O)[C@@H](O)[C@@H](O)[C@@H](O[C@H]1O[C@@H](CO)[C@@H](O)[C@@H](O)[C@@H]1O)[C@@H](O)CO
inactive: outcome [1] | Potency [2] | outcome [4] | Potency [9] > 20.6 µM | Potency [10] > 20.6 µM | Potency [5] | outcome [6] | activity change, negative = inhibition [7] -0.529% | Potency [8] | Potency [11]
10.3%: max response [7, 16]
12.1%: max response [7, 15]

O=C(/C=C\c1ccc(O)c(O)c1)O[C@@H]1C[C@](O)(C(=O)O)C[C@@H](O)[C@@H]1O
1.17%: max response [7, 15]
inactive: outcome [1] | Potency [2] | activity change, negative = inhibition [3] -0.271% | outcome [4] | Potency [5] | outcome [6] | activity change, negative = inhibition [7] 2.29% | Potency [8]
3.23%: max response [7, 16]

C=CC1=C(C(=O)O)N2C(=O)[C@@H](NC(=O)/C(=N\OCC(=O)O)c3csc(N)n3)[C@@H]2SC1
9.17%: max response [7, 16]
6.88%: max response [7, 15]
inactive: outcome [1] | Potency [2] | activity change, negative = inhibition [3] -1.88% | outcome [4] | Potency [5] | outcome [6] | activity change, negative = inhibition [7] 0.264% | Potency [8] | Potency [11] | outcome [12] | activity, negative = inhibition ([13]; parasite line A) -8.61% | activity, negative = inhibition ([13]; parasite line B) -5.96% | Potency (C2A) | Potency (CP191) | Potency (CP250) | Potency (FAB9) | Potency (JCK) | Potency (SC27B)

CN(C)CCCO[C@H]1[C@@H]2OC(C)(C)O[C@@H]2O[C@@H]1[C@H](O)CO
-0.368%: max response [7, 16]
-1.4%: max response [7, 15]
inactive: outcome [1] | Potency [2] | outcome [4] | Potency [9] > 20.6 µM | Potency [10] > 20.6 µM | Potency [5] | outcome [6] | activity change, negative = inhibition [7] 0.679% | Potency [8]

C[C@@]12C=CC(=O)C=C1CC[C@@H]1[C@@H]2[C@H](O)C[C@]2(C)[C@@H]1CC[C@]2(O)C(=O)CO
2.46%: max response [7, 15]
inactive: outcome [1] | Potency [2] | activity change, negative = inhibition [3] -7.95% | outcome [4] | outcome [6] | activity change, negative = inhibition [7] -5.21% | Potency [8]
-3.94%: max response [7, 16]

CC[C@@H]1OC(=O)[C@H](C)[C@H](O[C@@H]2C[C@](C)(OC)[C@H](O)[C@H](C)O2)[C@H](C)[C@H](O[C@@H]2O[C@@H](C)C[C@@H](N(C)C)[C@@H]2O)[C@](C)(O)C[C@H](C)C(=O)[C@H](C)[C@H](O)[C@]1(C)O
8.95%: max response [7, 16]
9.04%: max response [7, 15]
inactive: outcome [1] | Potency [2] | activity change, negative = inhibition [3] 0.792% | outcome [4] | Potency [5] | outcome [6] | activity change, negative = inhibition [7] -1.3%

C[C@]12CC[C@@H]3C(=CCc4cc(O)ccc43)[C@@H]1CCC2=O
-15.4%: max response [7, 16]
active: Potency [2] 10 µM
-14.4%: max response [7, 15]
inactive: outcome [1] | activity change, negative = inhibition [3] 1.57% | Potency [9] > 20.6 µM | Potency [10] > 20.6 µM | Potency [5] | outcome [6] | activity change, negative = inhibition [7] -4.32% | Potency [8]

CO[C@]1(NC(=O)Cc2cccs2)C(=O)N2C(C(=O)O)=C(COC(N)=O)CS[C@H]21
inactive: outcome [1] | Potency [2] | activity change, negative = inhibition [3] 3.7% | outcome [4] | Potency [5] | outcome [6] | activity change, negative = inhibition [7] 2.57% | Potency [8]
-2.6%: max response [7, 15]
0.943%: max response [7, 16]

NS(=O)(=O)c1cc2c(cc1C(F)(F)F)N[C@H](Cc1ccccc1)NS2(=O)=O
inactive: outcome [1] | activity change, negative = inhibition [3] 17.7% | outcome [4] | Potency [5] | outcome [6] | activity change, negative = inhibition [7] 1.42% | outcome [14] | Potency [11] | outcome [12] | activity, negative = inhibition ([13]; parasite line A) -1.91% | Potency (C2A) | Potency (CP191) | Potency (CP250) | Potency (FAB9) | Potency (JCK) | Potency (SC27B)
-8.69%: max response [7, 15]
active: Potency [2] 15.8 µM
-8.81%: max response [7, 16]

C[C@@H]1[C@H]2CC[C@@H]3[C@@H]4CC=C5C[C@@H](N(C)C)CC[C@]5(C)[C@@H]4CC[C@@]32CN1C
inactive: outcome [1] | Potency [2] | outcome [4] | Potency [9] > 20.6 µM | Potency [10] > 20.6 µM | Potency [5] | outcome [6] | activity change, negative = inhibition [7] -1.08%
-8.59%: max response [7, 16]
-4.62%: max response [7, 15]

COc1cc2cc3c4cc(OC)c(OC)cc4cc[n+]3c(C)c2cc1OC
inactive: outcome [1] | Potency [2] | outcome [4] | Potency [10] > 20.6 µM | outcome [6] | activity change, negative = inhibition [7] 0.187% | Potency [8]
-9.25%: max response [7, 15]
-9.88%: max response [7, 16]
